In PubChem BioAssay (NCATS):
Several values for one entry are separate records, joined by “and”; a condition that tells them apart may be missing. Equal entries are not always repeated. Inconclusive results are not listed. Activity calls are given as the source filed them. Unless noted, calls follow the shape of the dose curve; as a rule, active = well fitted inhibition curve with a large enough effect; inconclusive = small, poorly fitted or top-dose-only effect; inactive = flat fitted curve, though single readings scatter.

System: not listed separately
Test: Drug repurposing screens with cells derived from glioblastoma tumor samples (AID 1345199); also: nearly all actives have a fitted effect of over 40% in size; also: potency is read from the fitted curve at half-maximal effect; as to activity, negative = cell killing: % is scaled to controls: 0 for no effect and ±100 for the full control effect
Conditions: GBM patient neurospheres viability, ATP luminescence, 48 h; at 45.9 µM (top of the series); tumour line D
Procedure, shortened: (§1)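 Four patient lines of CD133+ GBM neurospheres were screened at several concentrations; hits were retested in those lines plus three slower-growing GBM lines, using 48-hour treatment and ATP-based viability.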

SMILES | activity, negative = cell killing
C[N+](C)(C)CCO | -15.3% (inactive) and -5.56% (inactive)
NC(N)=NCCCCN=C(N)N | -4.71% (inactive)
CC(C)C[C@H](NC(=O)CNC(=O)[C@H](Cc1ccc(O)cc1)NC(=O)[C@H](CO)NC(=O)[C@H](Cc1c[nH]c2ccccc12)NC(=O)[C@H](Cc1cnc[nH]1)NC(=O)[C@@H]1CCC(=O)N1)C(=O)N[C@@H](CCCN=C(N)N)C(=O)N1CCC[C@H]1C(=O)NCC(N)=O (stereo in doubt) | 6.77% (inactive)
CCN(CC)CCNC(=O)c1ccc(NS(C)(=O)=O)cc1 | -14.7% (inactive)

Same assay, conditions: GBM patient neurospheres viability, ATP luminescence, 48 h; at 46 µM (top of the series); tumour line A

SMILES | activity, negative = cell killing
C[N+](C)(C)CCO | -28.3% (inactive) and -25.4% (inactive)
NC(N)=NCCCCN=C(N)N | -10% (inactive)
CC(C)C[C@H](NC(=O)CNC(=O)[C@H](Cc1ccc(O)cc1)NC(=O)[C@H](CO)NC(=O)[C@H](Cc1c[nH]c2ccccc12)NC(=O)[C@H](Cc1cnc[nH]1)NC(=O)[C@@H]1CCC(=O)N1)C(=O)N[C@@H](CCCN=C(N)N)C(=O)N1CCC[C@H]1C(=O)NCC(N)=O (stereo in doubt) | -26% (inactive)

Same assay, conditions: GBM patient neurospheres viability, ATP luminescence, 48 h; at 46.1 µM (top of the series); tumour line C

SMILES | activity, negative = cell killing
C[N+](C)(C)CCO | 20.9% (inactive) and 13.7% (inactive)
C[C@@H](C1=C(CCN(C)C)Cc2ccccc21)c1ccccn1 | -5.63% (inactive)
NC(N)=NCCCCN=C(N)N | -21.5% (inactive)
CC(C)C[C@H](NC(=O)CNC(=O)[C@H](Cc1ccc(O)cc1)NC(=O)[C@H](CO)NC(=O)[C@H](Cc1c[nH]c2ccccc12)NC(=O)[C@H](Cc1cnc[nH]1)NC(=O)[C@@H]1CCC(=O)N1)C(=O)N[C@@H](CCCN=C(N)N)C(=O)N1CCC[C@H]1C(=O)NCC(N)=O (stereo in doubt) | -6.29% (inactive)
CCN(CC)CCNC(=O)c1ccc(NS(C)(=O)=O)cc1 | -3.28% (inactive)

Same assay, conditions: GBM patient neurospheres viability, ATP luminescence, 48 h; tumour line A

SMILES | Potency
C[C@@H](C1=C(CCN(C)C)Cc2ccccc21)c1ccccn1 | 17.8 µM (active)
CC(=O)Oc1ccc(C2(c3ccc(OC(C)=O)cc3)Oc3ccccc3NC2=O)cc1 | 22.4 µM (active)
CC(C)OC(=O)c1cc2c(OCC(O)CNC(C)(C)C)cccc2[nH]1 (stereo not given) | 11.2 µM (active)

System: astro (control astrocytes)
Test: as above
Conditions: viability, ATP luminescence, 48 h; series mostly up to 45.9 µM
Procedure, shortened: as §1

SMILES | Potency
C[N+](C)(C)CCO | inactive
C[C@@H](C1=C(CCN(C)C)Cc2ccccc21)c1ccccn1 | inactive
CC(C(O)c1ccccc1)N(C)CCOC(c1ccccc1)c1ccccc1 (stereo not given) | inactive
CCN(CC)CCOc1ccc(/C(=C(\Cl)c2ccccc2)c2ccccc2)cc1 | 17.8 µM (active)
CCCCCCCCCCCCCC[N+](C)(C)C | 10 µM (active)
Cc1cc(OCCOCC[N+](C)(C)Cc2ccccc2)ccc1C(C)(C)CC(C)(C)C | 15.8 µM (active)
CC(C)(C)c1ccc(O)c(O)c1 | inactive
CN1CCC(Nc2ncc3ncnc(Nc4ccc(F)c(Cl)c4)c3n2)CC1 | 17.8 µM (active)
O=C(Oc1ccccc1)c1cccc(C(=O)Oc2ccccc2)c1 | inactive
NC(N)=NCCCCN=C(N)N | inactive
O=C1NC2CCCCN2C12CCN(CCCN1c3ccccc3CCc3ccc(Cl)cc31)CC2 (stereo not given) | 20 µM (active)
Cc1c(C)c2c(c(C)c1OC(=O)CCC(=O)OCCO)CC[C@@](C)(CCC[C@H](C)CCC[C@H](C)CCCC(C)C)O2 | 12.6 µM (active)
CC(C)C[C@H](NC(=O)CNC(=O)[C@H](Cc1ccc(O)cc1)NC(=O)[C@H](CO)NC(=O)[C@H](Cc1c[nH]c2ccccc12)NC(=O)[C@H](Cc1cnc[nH]1)NC(=O)[C@@H]1CCC(=O)N1)C(=O)N[C@@H](CCCN=C(N)N)C(=O)N1CCC[C@H]1C(=O)NCC(N)=O (stereo in doubt) | inactive
O=[N+]([O-])c1ccc(O)c2ncccc12 | 3.55 µM (active)
CCCCCCCCCCCCCCCC[N+](C)(C)Cc1ccccc1 | 12.6 µM (active)
CCCCCCCCCCCCCCCCCCNC(=O)OC1CCN(C(=O)OC[C@H](COC(=O)N(Cc2cccc[n+]2CC)C(=O)c2ccccc2OC)OC)CC1 | 10 µM (active)
CCN(CC)CCNC(=O)c1ccc(NS(C)(=O)=O)cc1 | inactive

Molecular target: Nuclear receptor subfamily 1 group I member 2 (Rattus norvegicus) (UniProt Q9R1A7)
Sequence (Q9R1A7 whole entry, looked up): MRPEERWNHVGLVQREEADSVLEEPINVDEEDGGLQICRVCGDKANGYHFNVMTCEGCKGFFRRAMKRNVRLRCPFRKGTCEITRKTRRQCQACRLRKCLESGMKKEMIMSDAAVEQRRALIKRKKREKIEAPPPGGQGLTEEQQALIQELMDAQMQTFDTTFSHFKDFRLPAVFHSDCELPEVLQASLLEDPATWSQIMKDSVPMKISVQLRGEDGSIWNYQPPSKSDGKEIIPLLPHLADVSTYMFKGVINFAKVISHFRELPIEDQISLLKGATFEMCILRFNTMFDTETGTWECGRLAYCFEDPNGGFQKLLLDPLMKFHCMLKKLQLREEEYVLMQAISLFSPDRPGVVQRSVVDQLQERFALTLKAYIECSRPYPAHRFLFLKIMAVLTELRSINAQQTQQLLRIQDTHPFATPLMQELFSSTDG
Test: qHTS assay for small molecule activators of the rat pregnane X receptor (rPXR) signaling pathway (AID 651751; call rule not given here; also: 0% is about no effect)
Conditions: rPXR reporter cells, luciferase (One-Glo), 24 h

SMILES | max response
O=C(Nc1ccc(Cl)cc1)Nc1ccc(Cl)c(Cl)c1 | -12.4% (inactive)
CC(C)(C)c1ccc(O)c(O)c1 | -0.177% (inactive) and 2.15% (inactive)
OCc1c[nH]c2ccccc12 | 0.925% (inactive)
